Legend:
Test in all cases: PBM binding z-score (relative to random genomic background probes); higher = stronger binding; sequences stand for … in GC…GCGATTGACAGCGTAGAATGAAGG
[1] = tested on: FXR:RXRa (NR concentration 270 nM, RXRa partner concentration 90 nM)
Outline: (§1)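 Random background probes are the reference for binding z-scores. These scores derive from regression-normalized fluorescence on custom Agilent 4×180K protein-binding microarrays incubated 1 h with ligand-free nuclear receptor dimers. Binding was detected with antibodies against each partner (one per run).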

[2] = tested on: LXRa:RXRa (NR concentration 270 nM, RXRa partner concentration 90 nM)
Outline: as §1

[3] = tested on: LXRa homodimer (NR concentration 270 nM)
Outline: as §1

[4] = tested on: LXRb:RXRa (NR concentration 270 nM, RXRa partner concentration 90 nM)
Outline: as §1

[5] = tested on: LXRb homodimer (NR concentration 270 nM)
Outline: as §1

[6] = tested on: PPARa:RXRa (NR concentration 270 nM, RXRa partner concentration 90 nM)
Outline: as §1

[7] = tested on: PPARg:RXRa (NR concentration 180 nM, RXRa partner concentration 90 nM)
Outline: as §1

[8] = tested on: PPARg:RXRa 270nM:90nM, anti-RXR (NR concentration 270 nM, RXRa partner concentration 90 nM)
Outline: as §1

[9] = tested on: PPARg:RXRa 30nM:10nM, anti-RXR (NR concentration 30 nM, RXRa partner concentration 10 nM)
Outline: as §1

[10] = tested on: PPARg:RXRa 90nM:30nM, anti-RXR (NR concentration 90 nM, RXRa partner concentration 30 nM)
Outline: as §1

Sequence | PBM binding z-score [1] | PBM binding z-score [2] | PBM binding z-score [3] | PBM binding z-score [4] | PBM binding z-score [5] | PBM binding z-score [6] | PBM binding z-score [7] | PBM binding z-score [8] | PBM binding z-score [9] | PBM binding z-score [10]
TCATATTGGTAATACAGGTGAAAGTCGGCATCTA | 1.28 | 1.16 | 0.763 | 1.2 | 0.359 | 1.79 | 1.09 | 2.7 | 3.88 | 3.11
ACTAGCAGGCCAAGGGTCACTCGAGATTAGTCCG | 2.44 | 2.89 | 0.209 | 2.6 | -0.293 | 4.51 | 7.9 | 7.44 | 6.36 | 8.11
CCTTACGGGTCACGATGTTATAGCACGACGAGCG | 5.82 | 3.85 | 0.154 | 3.42 | -0.0634 | 5.51 | 6.19 | 5.77 | 3.09 | 4.59
GATACAGGGACAAGGCCAGAGTACGCGTATTGAT | -0.342 | -0.63 | -0.318 | -0.797 | -0.748 | -0.534 | 0.946 | 0.318 | 0.00447 | -0.175
CCTTACGGGTCACGAAGTTATAGCACGACGAGCG | 6.04 | 3.71 | -0.266 | 3.39 | -0.139 | 5.75 | 6.25 | 5.64 | 2.5 | 4.43
GCTATTAGTTGAATGGGCAACCGAATGATTCTCG | -0.277 | -0.309 | -0.219 | -0.351 | -0.317 | -0.737 | 0.129 | -0.166 | -0.146 | 0.0794
CCTATTAGTTGACCATGAGGGCAACCGAAGCTCG | 1.01 | 0.684 | 0.747 | 0.619 | 0.6 | 0.652 | 0.438 | 0.373 | -0.175 | 0.282
TTACCATGGTGAAAGGTCGTTGATGCACGCCTTG | 1.54 | 1.93 | 0.41 | 2.22 | -0.316 | 4.04 | 5.88 | 6.89 | 5.62 | 8.01
TCAGACAGGGGAAGGTAACTCAGGTACGCAGTCG | 0.82 | 1.65 | 0.166 | 1.3 | 0.859 | 0.994 | 0.622 | 2.06 | 3.77 | 2.68
GGAACGAGGGCATTGGAGTTGATAGCATGGCGAT | 0.624 | 1.25 | -0.304 | -0.0971 | -0.75 | 1.36 | 0.831 | 0.611 | -0.313 | -0.0775
CCGACTGGGGCAAGGTTACGATAACGCACAGCCA | 0.216 | 0.654 | -0.354 | 0.677 | -1.27 | 2.06 | 2.79 | 3.25 | 0.969 | 2.5
ATCTCTAGGCAAGACTCAGTTCAGTGAAGAACGC | -0.14 | 0.0146 | -0.0156 | -0.438 | -0.221 | -0.499 | 0.011 | -0.156 | -0.193 | -0.262
ACTCGGAGGACAACGGTCAGAGCTACGCCAGTGA | 0.0223 | -0.221 | -0.37 | -0.773 | -0.828 | -0.354 | 0.852 | 0.638 | -0.439 | 0.354
TCGAGTATGTTAGGGGCATTCAGAATGGCGTCGA | 0.201 | 0.198 | -0.264 | 0.596 | -0.345 | 0.669 | 0.0373 | 0.882 | 0.884 | 1.02
TAGCCTAGGTCAGATCGGGCTAGTATACGCTATA | 1.81 | 1.03 | -0.52 | 0.639 | -0.577 | 1.73 | 0.628 | 0.874 | -0.237 | 0.393
ACTATTAGTTGACGTAGGGCAACCGATACGACGC | -0.0128 | -0.0574 | 0.207 | -0.148 | 0.503 | -0.147 | 1 | 0.00726 | 0.129 | 0.289
TCTTGTAGATCAGCAGGCTAAGAAAGCTGGCCAA | -0.304 | -0.495 | -0.573 | -0.216 | -0.933 | 0.0616 | -0.735 | 0.857 | 2.22 | 1.47
ACTAGTTGGTCAGCTGAGGTTACACACAATTCGG | 1.56 | 0.761 | 0.139 | 1.29 | 0.188 | 1.42 | 0.989 | 0.496 | 0.134 | 0.586
CCAGACAGATGAAAGGTAACTCAGTCTGGTACGC | -0.273 | 0.0444 | -0.381 | 0.156 | -0.167 | 0.579 | 0.879 | 1.21 | 0.636 | 0.829
CGTCCAAGGTCATAGGAGGTGAGTGAAGACAGAT | 7.28 | 5.61 | 1.23 | 4.25 | 0.462 | 5.79 | 4.94 | 5.08 | 1.98 | 3.99
CGGCCAAGGTCAATGCTAGGTCAGTGAAAGCATT | 6.95 | 5.47 | 1.75 | 4.08 | 0.00864 | 5.19 | 4.4 | 4.78 | 1.47 | 3.21
CCTTGGAGGACAACAGGAGGTCAGAGCTGCCAGA | 1.03 | 2.19 | 2.44 | 1.58 | -0.284 | 2.26 | 0.731 | 0.64 | 0.153 | 0.077
ACAGACAGGTGATGAAGGAAACTCAGGCTATCAT | 0.101 | -0.0621 | -0.0645 | -0.383 | -0.211 | 0.0161 | 0.66 | -0.12 | 0.224 | -0.159
CCTAGTTGGTCAAGGTCAAACACGCTATAGGTAC | 5.04 | 4.62 | 3.57 | 4.52 | 1.24 | 4.81 | 3.13 | 3.93 | 1.16 | 3.04
CCGCGGAGGACAACAGGAGGTCAGAGCTGCCAGA | 1.23 | 2.08 | 1.98 | 1.49 | -0.659 | 2.17 | 0.34 | 0.0732 | -0.523 | -0.778

Sequence | PBM binding z-score [1] | PBM binding z-score [2] | PBM binding z-score [3] | PBM binding z-score [4] | PBM binding z-score [5] | PBM binding z-score [6] | PBM binding z-score [7] | PBM binding z-score [8] | PBM binding z-score [9] | PBM binding z-score [10]
TCATATAGGTAATACAGGTGACAGTCGGCATCTA | 1.08 | 1.27 | 0.299 | 0.966 | 0.0585 | 1.77 | 1.81 | 2.52 | 3.86 | 3.05
ATAACGAGGGCAATGAGTTGATAGCACGGGTGGC | 0.269 | 0.688 | -0.402 | 0.00885 | 0.11 | 1.23 | 1.8 | 1.31 | 0.221 | 0.999
TCTCTTAGTTGAAGGGCAACCGACGAGTCCGTTT | 0.776 | 1.01 | 0.193 | 0.945 | 0.697 | 1.06 | -0.252 | 2.02 | 3.7 | 3.13
TCGAGTAGGTTAGGGCCATTCAGAATGGCGTCGA | 0.218 | -0.0329 | -0.658 | -0.207 | -1.05 | 0.58 | 0.0561 | 0.722 | 0.497 | 0.65
TCAATGAGGTTATAAGATCAGGGAACGTTGCAAA | 1.62 | 1.48 | -0.0675 | 1.39 | -0.169 | 2.7 | 1.07 | 2.15 | 2.81 | 2.66
TCTATGAGTTGATTAGGGCAACCGAAACAGCGGA | 0.319 | 0.351 | -0.0686 | 0.151 | -0.328 | 1.07 | 0.39 | 1.31 | 2.32 | 1.65
CGTACAAGGTCAAGGTCAGTGAAAGAGACTCGAA | 7.99 | 5.91 | 1.33 | 5.06 | 1.34 | 6.47 | 7.35 | 6.73 | 3.62 | 5.87
TCTAGTTGGTCAAAGGGCACACACTCGAAATGCG | 1.38 | 1.56 | 0.344 | 1.48 | 0.0761 | 4.28 | 8.25 | 7.85 | 7.7 | 8.57
CCTTACGGGTCATGGTTATAGCACGGGTGGTACG | 5.13 | 3.14 | -0.115 | 2.68 | -0.0469 | 4.97 | 3.99 | 4.19 | 1.44 | 3.03
CCTGCTAGCTCAATGGTCAGCTAAAGCAGCTCGC | -0.674 | -0.624 | -0.571 | -0.457 | -0.691 | -0.408 | -0.805 | -0.234 | -0.854 | -0.539
ATCTCTAGGTAAAGATAGTTCAGTGTATGCAAAT | 0.705 | 4.16 | 0.797 | 0.893 | 0.581 | 1.05 | 0.827 | 0.452 | 0.59 | 0.44
TCTTGTAGATCAACAGGAGTTTAAGAAAGATCGA | -0.268 | 0.229 | -0.339 | -0.131 | -0.759 | 0.604 | 0.0426 | 1.19 | 2.22 | 1.87
CCTTACGGGTGACGAGGTTATAGCACGACGAGCG | 0.791 | 0.766 | -0.00764 | 0.572 | -0.569 | 2.24 | 1.89 | 1.82 | -0.0114 | 1.22
CGAACTAGGTCACGGACAGTGAATCTCCGCACGC | 4.87 | 3.34 | 0.231 | 2.64 | -0.137 | 5.68 | 9.36 | 7.68 | 5.94 | 7.84
ACTAGCAGGCCACGGGTCACTCAAGATTAGTCCG | 0.933 | 1.15 | -0.0855 | 1.3 | -0.734 | 2.7 | 3.18 | 3.72 | 1.75 | 3.53
CCTAGCAGGCCATGGTCACTCAAGCATTTCGCTT | -0.268 | -0.369 | -0.374 | -0.307 | -0.863 | -0.349 | -0.143 | -0.198 | -0.855 | -0.418
CCAGACAGGTGAGAAGGAAACTCAGCCTCGATTA | 0.0152 | -0.159 | 0.111 | -0.146 | -0.36 | 0.0665 | 0.519 | 0.482 | -0.0162 | 0.249
CCTACTGGGCCATCCGGTCATTGATATCAACGTT | 0.445 | 0.184 | 1.03 | 0.144 | 0.244 | 1.37 | 1.4 | 2.5 | 0.753 | 1.81
CCTAGTTGCTCAGGAGGTCACACACCGGATATGA | 3.45 | 3.66 | 2.47 | 3.74 | 0.953 | 4.23 | 1.96 | 2.65 | 0.83 | 1.79
CGTCCAAGGTCAGAGCGGTCAGTGAATGCCGAGT | 4.97 | 4.15 | 1.27 | 2.69 | -0.231 | 3.86 | 1.33 | 2.69 | 0.148 | 1.42
CTCGAAAGGTCGTGCTCAGGTGAGCATACCAAAC | 5.82 | 4.04 | -0.293 | 3.23 | 0.516 | 4.76 | 3.03 | 4.08 | 1.02 | 2.96
CATCCAGGGTCAGCTAGGCCAGAGTAGGGACGGC | 4.57 | 3.12 | -0.152 | 2.1 | 0.239 | 4.34 | 2.97 | 3.3 | 0.549 | 1.89
GGAACGAGGGCAAAGTTGACAGCATCTGTCGACG | 2.02 | 1.27 | -0.425 | 1.25 | -0.409 | 4.78 | 8.22 | 7.66 | 7.72 | 8.34
CGAACGAAGGCATGAGTTGATAGCAAATGCCGAT | -0.766 | -0.753 | -0.489 | -0.751 | -1.09 | -0.568 | 0.575 | -0.579 | -0.739 | -0.741
